Source: the supplement of paper PMC12340641
Counter-ions that a name gives are not always drawn.

What follows are compounds tested on HEK293FT dCK*-IKZF1 (assay: relative growth recovery (pomalidomide 10 uM = 100%, DMSO = 0%); higher = more growth rescue (IKZF1 fusion degradation)). Settings: compound concentration: 5 uM; AraC concentration: 0.3 uM; overnight pretreatment + 4 days AraC.
Method in brief: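 On day 5, whole-well imaging was used to count Hoechst 33342-stained nuclei of HEK293FT cells stably carrying a deoxycytidine kinase–IKZF1 fusion. These cells had received 5 μM compound 2 h after seeding, followed after overnight at 37 °C by a nucleoside suicide substrate at 0.3 μM plus medium for 4 days. Growth recovery was normalised on each plate against a reference degrader and vehicle, which defined 100% and 0%, and values are duplicate means from separate days.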

SMILES | relative growth recovery [%]
CC1(S(=O)(=O)[O-])CC(=O)c2ccccc2C1=O (stereo not drawn) [menadione-bisulfite] | -7.9
CCOC(=O)C1=C[C@]2(CC)CCCN3CCc4c(n1c1ccccc41)[C@@H]32 | 3.4
Nc1ccc2ncnc(NCCc3ccc(Oc4ccccc4)cc3)c2c1 | -2.79
O=C(N/N=C/c1ccccc1O)c1ccccc1O | -2.29
CCOC(=O)CC(=O)N1CCSC1COc1ccccc1OC (stereo not drawn) [Moguisteine] | -0.775
CCN(CC)CCNc1ccc(CO)c2sc3ccccc3c(=O)c12 [Hycanthone] | -12.3
C=C1CCC2[C@](C)(CO)[C@H](O)CC[C@@]2(C)[C@@H]1C/C=C1/C(=O)OC[C@H]1O (stereo partly drawn) [Andrographolide] | -5.34
CCc1c2c(nc3ccc(O)cc13)-c1cc3c(c(=O)n1C2)COC(=O)[C@]3(O)CC | -13
CO[C@H]1/C=C/O[C@@]2(C)Oc3c(C)c(O)c4c(O)c(c(C=NN5CCN(C)CC5)c(O)c4c3C2=O)NC(=O)C(C)=CC=CC(C)[C@@H](O)[C@@H](C)[C@H](O)[C@H](C)[C@@H](OC(C)=O)[C@H]1C (stereo partly drawn) [Rifampin (Rifampicin)] | -2.73
CCn1c(=O)[nH]c2cc(Cl)c(Cl)cc21 | -1.89
CSCC[C@H](N)C(=O)O [L-methionine] | 1.19
CC(=C\c1ccc(Cl)cc1)/C(C)=N/O | -3.61
O=C(Nc1ccc(Cl)cc1)Nc1ccc(Cl)c(Cl)c1 [Triclocarban] | -1.68
Clc1ccc2c(NCCNc3ccnc4cc(Cl)ccc34)ccnc2c1 | -1.39
Cc1ccc(S(=O)(=O)c2ccc([N+](=O)[O-])o2)cc1 | -12.9
CCN(CC)CCCC(C)Nc1c2ccc(Cl)cc2nc2ccc(OC)cc12 (stereo not drawn) | -13.4
CO[C@H]1O[C@@H]2O[C@@]3(C)CC[C@H]4[C@H](C)CC[C@@H]([C@H]1C)[C@@]24OO3 [Artemether] | -5.75
COc1ccc2c(C)nc(Nc3nc(C)c(C)c(O)n3)nc2c1 [madrasin] | 0.18
CN(Cc1cnc2nc(N)nc(N)c2n1)c1ccc(C(=O)N[C@@H](CCC(=O)O)C(=O)O)cc1 | -10.1

SMILES | relative growth recovery [%]
Nc1ccc(S(=O)(=O)Nc2ncccn2)cc1 | 2.56
CCCCCCC[N+](CC)(CC)CCCCc1ccc(Cl)cc1 [clofilium] | -1.53
CC[C@]1(O)C[C@H]2CN(CCc3c([nH]c4ccccc34)[C@@](C(=O)OC)(c3cc4c(cc3OC)N(C)[C@H]3[C@@](O)(C(=O)OC)[C@H](OC(C)=O)[C@]5(CC)C=CCN6CC[C@]43[C@@H]65)C2)C1 [Vinblastine Sulfate] | -11.7
CC(=O)c1ccc(S(=O)(=O)NC(=O)NC2CCCCC2)cc1 | 1.03
Nc1ncn([C@H]2C[C@H](O)[C@@H](CO)O2)c(=O)n1 [Decitabine] | -11.4
Cc1cc2nc3ccc(N(C)C)cc3[s+]c2cc1N | -13.5
c1cc2c(cc1C1CCCCC1)c1c3n2CCNC3CCC1 (stereo not drawn) [tetrindole] | -9.3
Oc1c(I)cc(I)c(O)c1I [riodoxol] | -3.17
NC(=O)c1cn([C@@H]2O[C@H](CO)[C@@H](O)[C@H]2O)c2ncnc(N)c2c1=O | -1.56
Cc1ccccc1/N=N/c1ccc(NC(=O)c2ccnn2C)c(C)c1 | -0.005
CC(C)(C)c1ccc(-c2nc3cccc(N4CCN(Cc5ccc6nccnc6c5)CC4)c3[nH]2)cc1 | 9.79
O=C1OC2(c3ccc(O)cc3Oc3cc(O)ccc32)c2ccccc21 | -3.9
COc1ccc(Cl)cc1C(=O)NCCc1ccc(S(=O)(=O)NC(=O)NC2CCCCC2)cc1 | 3.14
O=c1oc(-c2ccc(C(F)(F)F)cc2)nn1Cc1cc(Cl)ccc1O | -5.1
NC(=O)N1c2ccccc2CC(O)c2ccccc21 (stereo not drawn) [licarbazepine] | 0.095
O=c1c(-c2ccccc2)c1-c1ccccc1 [diphencyprone] | -11.2
CCCOc1ccc2nc(NC(=O)OC)[nH]c2c1 | -2.92
Cc1cc([C@H](C(=O)N2C[C@H](O)C[C@H]2C(=O)N[C@@H](CC(=O)N2CCC(C#Cc3ccc(C(=O)N[C@H]4C(C)(C)[C@H](Oc5ccc(C#N)c(Cl)c5)C4(C)C)cc3)CC2)c2ccccc2)C(C)C)on1 | -0.74
COc1nccnc1NS(=O)(=O)c1ccc(N)cc1 [sulfametopyrazine] | -1.09
